Hits are enriched below; roughly 6.8% of the tested compounds scored in any of these assays.
Pf Dd2 growth – inhibitors of Plasmodium falciparum Dd2 growth; P. falciparum Dd2 growth, SYBR Green, 72 h; hits give low values; activity change, % at 10 µM; 94,000 compounds, 2.3% hits; AID 1159554; in the data active means activity change below about -80%; inconclusive means no clear call, values can overlap the other calls
C diff HTS – C. difficile growth inhibition; Clostridium difficile clinical isolate growth, OD600, 24 h; hits give low values; growth activity, negative = inhibition, % at 16 µg/mL (by protocol); 86,000 compounds, 0.25% hits; AID 1259249;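 active means mean growth activity at or below -80% and every replicate also at or below -80%; inconclusive means mean at or below -80% but some replicate above -80%; inactive means mean growth activity above -80%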
T cruzi growth-1 – blocks T. cruzi growth in NIH3T3 culture; T. cruzi beta-gal in NIH3T3, GalScreen luminescence, 90 h; inhibition, % at 8.34 µM; 77,000 compounds, 5.9% hits; AID 624255;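 active means mean inhibition above about 93%, with at least 55% of replicates each passing it, limit read from the data, passing the limit was not always enough; inconclusive means only one of those two conditions holds; inactive means neither condition holds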
T cruzi growth-2 – inhibitors of T. cruzi proliferation; shares compounds with T cruzi growth-1; T. cruzi beta-gal in NIH3T3, GalScreen luminescence, 90 h; inhibition, % at 8.35 µM; 5,600 compounds, 72% hits;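 active means mean replicate inhibition above about 95% and at least 55% of replicates individually reaching it, limit read from the data; inconclusive means only one of the two criteria is met; inactive means neither criterion is met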
T cruzi growth-3 – inhibitors of T. cruzi proliferation; shares compounds with T cruzi growth-1; T. cruzi beta-gal in NIH3T3, GalScreen luminescence, 90 h; inhibition, % at 2.09 µM; 5,600 compounds, 21% hits;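 active means mean inhibition above about 95%, with at least 55% of replicates also reaching it, limit read from the data; inconclusive means meets just one of the two conditions; inactive means meets neither condition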
3T3 cytotox – cytotoxicity in mouse NIH/3T3 fibroblasts; 5,600 compounds, 14% hits; shares compounds with T cruzi growth-1; cytotoxicity (signal decrease), % at 8.35 µM; NIH/3T3 viability, CellTiter-Glo ATP luminescence, 90 h;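 active means mean signal decrease across replicates above about 35% based on untreated-well scatter, with enough replicates individually passing, limit read from the data; inconclusive means no rule stated though some were filed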
3T3 cytotox 2 – NIH/3T3 (mouse) viability loss | NIH/3T3 viability, CellTiter-Glo ATP luminescence, 90 h | shares compounds with T cruzi growth-1 | 5,600 compounds, 56% hits | inhibition, % at 24.9 µM | AID 651744;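 active means mean loss of cell viability signal at or above a set limit, and enough replicates individually reaching it; inconclusive means meets only the mean limit or only the replicate share; inactive means meets neither condition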
Of the large screens only hits and unclear results are named; the others gave an inactive call (follow-up assays come after a bar, where shown).

C[C@@H]1CCCCO[C@H](CN(C)Cc2ccccc2)[C@@H](C)CN([C@@H](C)CO)C(=O)c2cc(NC(=O)CCCCCC(=O)Nc3ccccc3N)ccc2O1	none
COc1ccc(-c2ccc3c(c2)O[C@@H](CN(C)C(=O)Nc2ccccc2F)[C@H](C)CN([C@@H](C)CO)S3(=O)=O)cc1	none
C[C@@H]1CN([C@H](C)CO)C(=O)c2cccc(NC(=O)c3nc4ccccc4s3)c2O[C@H]1CN(C)Cc1ccc(Cl)c(Cl)c1	none
C[C@@H]1CN([C@@H](C)CO)C(=O)c2cc(NC(=O)Nc3ccc(C(F)(F)F)cc3)ccc2O[C@@H](C)CCCCO[C@@H]1CN(C)C(=O)C1CCCCC1	none
C[C@@H]1CCCCO[C@H](CN(C)C(=O)c2ccccc2)[C@@H](C)CN([C@H](C)CO)C(=O)c2cc(NC(=O)Nc3ccc4c(c3)OCO4)ccc2O1	none
C[C@H](CO)N1C[C@H](C)[C@@H](CN(C)C(=O)NC2CCCCC2)Oc2c(NC(=O)CCCCCC(=O)Nc3ccccc3N)cccc2C1=O	none (no result: T cruzi growth-1)
C[C@@H]1CN([C@@H](C)CO)S(=O)(=O)c2ccc(C#CC3CCCC3)cc2O[C@H]1CN(C)Cc1cccnc1	none
C[C@@H]1CCCCO[C@@H](CN(C)Cc2ccc3c(c2)OCO3)[C@@H](C)CN([C@H](C)CO)C(=O)c2cc(NC(=O)Nc3ccc(C(F)(F)F)cc3)ccc2O1	T cruzi growth-1 127 | T cruzi growth-2 inactive | T cruzi growth-3 110 | 3T3 cytotox inactive | 3T3 cytotox 2 inactive
COc1cccc(NC(=O)N2[C@H](CNC(C)C)[C@H](c3ccccc3)[C@@H]2CO)c1	none (no result: C diff HTS)
CO[C@H](CN(C)S(=O)(=O)c1ccc(F)cc1)[C@@H](C)CN([C@@H](C)CO)S(=O)(=O)c1cccc(Cl)c1	none (no result: C diff HTS)
N#Cc1cccc(-c2ccc([C@H]3[C@H](CO)N4CCCCN(C(=O)Nc5ccc(F)cc5)C[C@@H]34)cc2)c1	T cruzi growth-1 102.4 | T cruzi growth-2 103.9 | T cruzi growth-3 inactive | 3T3 cytotox inactive | 3T3 cytotox 2 104.9
CO[C@H]1CN(C)C(=O)c2ccc(NC(=O)C3CCC3)cc2OC[C@@H](C)N(CC2CCCCC2)C[C@@H]1C	T cruzi growth-1 inconclusive (no result: C diff HTS) | T cruzi growth-2 107.0 | T cruzi growth-3 inactive | 3T3 cytotox inactive | 3T3 cytotox 2 103.3
CCN(C[C@H]1[C@H](c2ccc(-c3ccccc3)cc2)[C@H](CO)N1C(C)=O)C(C)=O	T cruzi growth-1 105.6 | T cruzi growth-2 inactive | T cruzi growth-3 inactive | 3T3 cytotox inactive | 3T3 cytotox 2 inactive
CN1C(=O)c2cc(NS(C)(=O)=O)ccc2OC[C@H]2O[C@H](CC(=O)NC3CCCCC3)CC[C@H]21	none (no result: Pf Dd2 growth)
C[C@H]1CN([C@@H](C)CO)S(=O)(=O)c2ccc(C#CCN(C)C)cc2O[C@@H]1CN(C)C(=O)C1CCC1	T cruzi growth-1 105 | T cruzi growth-2 106 | T cruzi growth-3 inactive | 3T3 cytotox inactive | 3T3 cytotox 2 inactive
COc1ccc(C#Cc2cnc3c(c2)C(=O)N([C@@H](C)CO)C[C@H](C)[C@H](CN(C)C(=O)Nc2cccc(OC)c2)O3)cc1	none
C[C@@H]1CN([C@@H](C)CO)C(=O)c2cc(NC(=O)Nc3ccc(C(F)(F)F)cc3)ccc2O[C@@H](C)CCCCO[C@H]1CN(C)Cc1ccc2c(c1)OCO2	C diff HTS -92, T cruzi growth-1 inconclusive | T cruzi growth-2 100 | T cruzi growth-3 112 | 3T3 cytotox inactive | 3T3 cytotox 2 105
CC(C)CC#Cc1cnc2c(c1)C(=O)N([C@H](C)CO)C[C@H](C)[C@@H](CN(C)S(C)(=O)=O)O2	none
O=C(N[C@H]1CC[C@H](CCNS(=O)(=O)c2ccc(Cl)cc2)O[C@H]1CO)c1cccnc1	none
COc1ccc(-c2ccc([C@@H]3[C@@H](CO)N4CCCCN(C(=O)c5ccc6c(c5)OCO6)C[C@@H]34)cc2)cc1	T cruzi growth-1 115 | T cruzi growth-2 98 | T cruzi growth-3 inactive | 3T3 cytotox inactive | 3T3 cytotox 2 43
O=C(C1CCC1)N1CC[C@@H]2[C@H]1c1cc(-c3cccc(F)c3)ccc1N[C@@H]2CO	T cruzi growth-1 101.0 | T cruzi growth-2 104.6 | T cruzi growth-3 108.7 | 3T3 cytotox inactive | 3T3 cytotox 2 73.9
Cc1ccc(S(=O)(=O)N(C)C[C@H]2Oc3cc(-c4cccc(F)c4)ccc3S(=O)(=O)N([C@H](C)CO)C[C@@H]2C)cc1	T cruzi growth-1 126.5 | T cruzi growth-2 105.0 | T cruzi growth-3 inactive | 3T3 cytotox 36.1 | 3T3 cytotox 2 inactive
Cn1cnc(S(=O)(=O)N2CC[C@@H]3[C@H](CO)Nc4ccc(-c5ccc(F)cc5)cc4[C@@H]32)c1	none
COc1cccc(C#Cc2ccc3c(c2)O[C@@H](CN(C)S(=O)(=O)c2ccccc2F)[C@@H](C)CN([C@@H](C)CO)S3(=O)=O)c1	T cruzi growth-1 inconclusive | T cruzi growth-2 102 | T cruzi growth-3 inactive | 3T3 cytotox inactive | 3T3 cytotox 2 inactive
Cc1ccc(S(=O)(=O)N(C)C[C@H]2Oc3c(cccc3N(C)C)C(=O)N([C@@H](C)CO)C[C@H]2C)cc1	T cruzi growth-1 102 | T cruzi growth-2 inactive | T cruzi growth-3 inactive | 3T3 cytotox inactive | 3T3 cytotox 2 inactive
COc1cccc(-c2ccc3c(c2)O[C@H](CN(C)Cc2cccnc2)[C@@H](C)CN([C@H](C)CO)S3(=O)=O)c1	T cruzi growth-1 113 | T cruzi growth-2 98 | T cruzi growth-3 108 | 3T3 cytotox 64 | 3T3 cytotox 2 86
C[C@@H]1CN([C@H](C)CO)S(=O)(=O)c2ccc(C#Cc3cccnc3)cc2O[C@@H]1CN(C)C(=O)Nc1ccc2c(c1)OCO2	T cruzi growth-1 inconclusive | T cruzi growth-2 inactive | T cruzi growth-3 inactive | 3T3 cytotox inactive | 3T3 cytotox 2 40
CO[C@@H]1CN(C)C(=O)c2ccc(NC(=O)NC(C)C)cc2OC[C@H](C)N(CC2CC2)C[C@@H]1C	none (no result: C diff HTS)
C[C@@H]1CN([C@@H](C)CO)C(=O)c2cc(-c3cncnc3)cnc2O[C@@H]1CN(C)C(=O)Nc1ccc2c(c1)OCO2	none
COc1ccccc1C#Cc1ccc2c(c1)O[C@H](CN(C)C)[C@@H](C)CN([C@@H](C)CO)S2(=O)=O	none (no result: T cruzi growth-1)
